Data published in ChEMBL document CHEMBL1157539, “Thousands of chemical starting points for antimalarial lead identification” (Nature, 2010).

tested on: HepG2; experiment: GSK_TCMDC: Percent inhibition of human HepG2 cell line. Test compounds present at 10uM.; type: functional

Row | SMILES | Inhibition [%]
1 | COc1ccc(C=Cc2cc(=N)c3ccccc3[nH]2)cc1.I | 38
2 | Cc1ccc(-c2cc(C(=O)Nc3ccc(S(=O)(=O)N(C)Cc4ccccc4)cc3)[nH]n2)c(O)c1 | 34
3 | O=C(NC1CC1)c1cnc(N2CCC(c3ccccc3)CC2)c(Cl)c1.O=C(O)C(F)(F)F | 6
4 | CC(C)CCN(Cc1cncn1Cc1ccccc1F)C(=O)c1cncc(-c2ccccc2)c1 | 1
5 | Cc1cccc2nc(-c3ccc(-c4ccc(CNCC5CCCO5)cc4)cc3)[nH]c12.O=C(O)C(F)(F)F (centres undefined) | 36
6 | O=C(Nc1cccc(CN2CCCN(CCc3ccccc3)CC2)c1)c1cc2ccccc2s1.O=C(O)C(F)(F)F | 37
7 | O=C(NCCN1CCCCC1)c1cccc(Nc2nccc(Nc3ccc(Oc4ccccc4)cc3)n2)c1 | 50
8 | C=CCNc1cc(-c2ccccn2)nc(-c2ccccn2)n1 | 78
9 | CCCCOc1ccc(C(O)C(CN2CCCCC2)c2ccccc2)cc1 (centres undefined) | 7
10 | CC(C)(C)c1cc(C(=O)N2CCN(c3ncccc3C(F)(F)F)CC2)n(Cc2ccccc2)n1 | 0
11 | COc1ccc([N+](=O)[O-])cc1N(Cc1ccccc1-c1ccccc1)S(=O)(=O)c1ccc(C(F)(F)F)cc1 | 3
12 | Cl.N#Cc1ccc2c(c1)CN(CCC1CCC(NC(=O)c3cc4ccccc4cc3N)CC1)CC2 (centres undefined) | 5
13 | Cl.N#Cc1ccc2c(c1)CCN(CCC1CCC(Nc3ncnc4ccccc34)CC1)C2 (centres undefined) | 65
14 | CCC(C)NS(=O)(=O)c1ccc2nc(Nc3ccc(C)cc3)n(C3CCCCC3)c2c1 (centres undefined) | 0
